According to the supplement of paper PMC10849652:
The full data set covers some 7,900 targets. This sample favours those with a hit. About 0.6% of all pairs of compound and target were hits.

Key:
Assay in all cases: log2 fold change, soluble protein after heating vs DMSO (PISA); higher = thermal stabilisation; K562 cells, 10 uM, 30 min; active = over 0.2 and 3.5 SD of the protein, either way, in both replicates (recomputed)
[1] = compound: COC1=CC=C(C=C1)CN2C=CC3=C2C=C(C=C3)C(=O)NO
Outline: (§1)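 K562 cells at 2×10^6 cells/mL were treated for 30 min with 10 μM compound, and aliquots were heated for 3 min over 48°C-58°C before pooling. Extraction used PBS with 0.5% NP-40 at 4°C, and soluble protein was the supernatant after 21,000xg for 90 min, measured by TMTpro 16plex LC-MS/MS with channel sums equalised. Thermal stability values, relative to control samples and from duplicates, are log2 fold changes.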

filanesib = compound: CON(C)C(=O)N1N=C(c2cc(F)ccc2F)S[C@@]1(CCCN)c1ccccc1 [filanesib]
Outline: as §1

zotarolimus = compound: CO[C@H]1C[C@@H]2CC[C@@H](C)[C@@](O)(O2)C(=O)C(=O)N2CCCC[C@H]2C(=O)O[C@H]([C@H](C)C[C@@H]2CC[C@H](n3cnnn3)[C@H](OC)C2)CC(=O)[C@H](C)/C=C(\C)[C@@H](O)[C@@H](OC)C(=O)[C@H](C)C[C@H](C)/C=C/C=C/C=C/1C [zotarolimus]
Outline: as §1

idasanutlin = compound: COc1cc(C(=O)O)ccc1NC(=O)[C@@H]1N[C@@H](CC(C)(C)C)[C@](C#N)(c2ccc(Cl)cc2F)[C@H]1c1cccc(Cl)c1F [idasanutlin]
Outline: as §1

alisertib = compound: COc1cc(Nc2ncc3c(n2)-c2ccc(Cl)cc2C(c2c(F)cccc2OC)=NC3)ccc1C(=O)O [alisertib]
Outline: as §1

[2] = compound: COc1cc2nc(-c3cc(F)ccc3O)nc(N[C@@H]3CNC[C@H]3C(C)(C)O)c2cc1OC
Outline: as §1

gefitinib = compound: COc1cc2ncnc(Nc3ccc(F)c(Cl)c3)c2cc1OCCCN1CCOCC1 [gefitinib]
Outline: as §1

[3] = compound: COc1cccc2cc(-c3nc([C@H]4CC[C@H](C(=O)O)CC4)n4ncnc(N)c34)[nH]c12
Outline: as §1

lapatinib = compound: CS(=O)(=O)CCNCc1ccc(-c2ccc3ncnc(Nc4ccc(OCc5cccc(F)c5)c(Cl)c4)c3c2)o1 [lapatinib]
Outline: as §1

pictilisib = compound: CS(=O)(=O)N1CCN(Cc2cc3nc(-c4cccc5[nH]ncc45)nc(N4CCOCC4)c3s2)CC1 [pictilisib]
Outline: as §1

[4] = compound: CS(=O)(=O)c1ccc(-c2cnc(N)c(C(=O)Nc3ccccc3)n2)cc1
Outline: as §1

crizotinib = compound: C[C@@H](Oc1cc(-c2cnn(C3CCNCC3)c2)cnc1N)c1c(Cl)ccc(F)c1Cl [crizotinib]
Outline: as §1

[5] = compound: C[C@@H]1COCCN1C2=NC(=NC(=C2)C3(CC3)S(=O)(=O)C)C4=C5C=CNC5=CC=C4
Outline: as §1

[6] = compound: C[C@H](C1=CC=C(C=C1)C(=O)NC2=C3C=CNC3=NC=C2)N
Outline: as §1

duvelisib = compound: C[C@H](Nc1ncnc2nc[nH]c12)c1cc2cccc(Cl)c2c(=O)n1-c1ccccc1 [duvelisib]
Outline: as §1

gandotinib = compound: Cc1cc(Nc2cc(CN3CCOCC3)c3nc(C)c(Cc4ccc(Cl)cc4F)n3n2)n[nH]1 [gandotinib]
Outline: as §1

tozasertib = compound: Cc1cc(Nc2cc(N3CCN(C)CC3)nc(Sc3ccc(NC(=O)C4CC4)cc3)n2)n[nH]1 [tozasertib]
Outline: as §1

[7] = compound: Cc1cc(SCc2sc(-c3ccc(C(F)(F)F)cc3)nc2C)ccc1OCC(=O)O
Outline: as §1

doramapimod = compound: Cc1ccc(-n2nc(C(C)(C)C)cc2NC(=O)Nc2ccc(OCCN3CCOCC3)c3ccccc23)cc1 [doramapimod]
Outline: as §1

ispinesib = compound: Cc1ccc(C(=O)N(CCCN)[C@@H](c2nc3cc(Cl)ccc3c(=O)n2Cc2ccccc2)C(C)C)cc1 [ispinesib]
Outline: as §1

UniProt Q8IY18, sequence (Q8IY18 whole entry, looked up): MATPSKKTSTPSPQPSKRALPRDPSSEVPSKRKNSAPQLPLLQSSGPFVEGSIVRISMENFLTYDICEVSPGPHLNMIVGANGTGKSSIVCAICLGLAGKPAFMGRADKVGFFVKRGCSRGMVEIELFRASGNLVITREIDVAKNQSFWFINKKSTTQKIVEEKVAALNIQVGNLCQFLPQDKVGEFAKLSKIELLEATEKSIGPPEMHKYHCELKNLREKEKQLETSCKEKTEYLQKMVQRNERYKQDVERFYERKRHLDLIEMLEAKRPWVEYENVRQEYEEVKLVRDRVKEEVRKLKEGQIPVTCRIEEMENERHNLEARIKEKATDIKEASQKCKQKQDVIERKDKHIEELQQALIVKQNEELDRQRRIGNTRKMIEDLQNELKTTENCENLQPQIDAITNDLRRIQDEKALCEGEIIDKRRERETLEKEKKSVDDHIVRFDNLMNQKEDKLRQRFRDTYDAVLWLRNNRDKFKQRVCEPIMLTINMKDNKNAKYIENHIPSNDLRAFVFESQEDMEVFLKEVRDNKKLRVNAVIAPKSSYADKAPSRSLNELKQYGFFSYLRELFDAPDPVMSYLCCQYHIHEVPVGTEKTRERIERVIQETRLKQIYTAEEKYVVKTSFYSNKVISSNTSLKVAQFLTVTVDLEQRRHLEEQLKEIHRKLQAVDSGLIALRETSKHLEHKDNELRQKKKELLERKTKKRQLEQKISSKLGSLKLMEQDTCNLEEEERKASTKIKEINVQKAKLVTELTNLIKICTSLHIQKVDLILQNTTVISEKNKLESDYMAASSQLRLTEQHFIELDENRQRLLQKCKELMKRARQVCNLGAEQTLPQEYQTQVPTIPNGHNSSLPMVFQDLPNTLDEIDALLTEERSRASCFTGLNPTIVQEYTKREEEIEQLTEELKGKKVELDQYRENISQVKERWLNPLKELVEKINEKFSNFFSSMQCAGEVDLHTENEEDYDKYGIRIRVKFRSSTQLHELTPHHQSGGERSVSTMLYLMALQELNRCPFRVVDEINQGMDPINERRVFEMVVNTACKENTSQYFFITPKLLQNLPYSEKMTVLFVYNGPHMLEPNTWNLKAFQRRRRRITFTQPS
UniProt Q92544, sequence (Q92544 whole entry, looked up): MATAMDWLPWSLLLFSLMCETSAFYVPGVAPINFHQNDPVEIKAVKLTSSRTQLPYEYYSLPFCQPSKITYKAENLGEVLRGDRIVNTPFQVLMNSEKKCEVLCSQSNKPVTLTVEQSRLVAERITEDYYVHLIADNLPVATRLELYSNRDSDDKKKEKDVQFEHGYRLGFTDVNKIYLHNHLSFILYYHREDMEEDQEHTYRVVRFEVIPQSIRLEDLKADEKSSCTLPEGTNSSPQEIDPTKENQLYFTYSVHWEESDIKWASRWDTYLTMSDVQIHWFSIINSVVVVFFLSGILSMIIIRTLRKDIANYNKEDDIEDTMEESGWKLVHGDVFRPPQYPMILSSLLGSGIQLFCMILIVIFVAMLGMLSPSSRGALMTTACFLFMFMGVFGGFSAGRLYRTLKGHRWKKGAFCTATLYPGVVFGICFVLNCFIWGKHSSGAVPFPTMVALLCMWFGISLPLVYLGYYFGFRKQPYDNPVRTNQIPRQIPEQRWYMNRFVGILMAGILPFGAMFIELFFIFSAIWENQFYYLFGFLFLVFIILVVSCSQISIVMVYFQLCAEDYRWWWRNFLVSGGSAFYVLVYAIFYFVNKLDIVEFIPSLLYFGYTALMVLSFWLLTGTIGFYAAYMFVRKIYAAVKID
UniProt Q86VP1, sequence (Q86VP1 whole entry, looked up): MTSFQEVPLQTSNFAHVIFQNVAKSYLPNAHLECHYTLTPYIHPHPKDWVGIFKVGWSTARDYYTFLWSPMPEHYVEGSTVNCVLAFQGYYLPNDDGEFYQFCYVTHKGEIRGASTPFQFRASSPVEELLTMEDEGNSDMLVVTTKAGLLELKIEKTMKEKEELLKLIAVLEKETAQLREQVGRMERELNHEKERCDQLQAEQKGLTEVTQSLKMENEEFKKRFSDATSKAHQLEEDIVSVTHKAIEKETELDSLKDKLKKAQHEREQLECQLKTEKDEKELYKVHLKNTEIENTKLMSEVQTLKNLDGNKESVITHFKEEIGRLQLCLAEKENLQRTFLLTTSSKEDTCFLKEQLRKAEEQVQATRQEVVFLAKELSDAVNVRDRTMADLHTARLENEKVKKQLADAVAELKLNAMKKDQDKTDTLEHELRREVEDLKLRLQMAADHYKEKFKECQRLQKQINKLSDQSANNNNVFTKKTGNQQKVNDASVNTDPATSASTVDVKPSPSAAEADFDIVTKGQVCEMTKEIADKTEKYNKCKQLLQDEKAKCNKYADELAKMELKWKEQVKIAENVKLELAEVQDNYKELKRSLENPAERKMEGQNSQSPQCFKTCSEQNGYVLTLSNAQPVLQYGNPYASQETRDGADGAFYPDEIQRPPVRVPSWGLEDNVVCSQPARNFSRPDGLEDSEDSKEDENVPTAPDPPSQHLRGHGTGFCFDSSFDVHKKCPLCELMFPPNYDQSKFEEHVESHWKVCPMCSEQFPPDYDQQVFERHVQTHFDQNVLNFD
UniProt O60749, sequence (O60749 whole entry, looked up): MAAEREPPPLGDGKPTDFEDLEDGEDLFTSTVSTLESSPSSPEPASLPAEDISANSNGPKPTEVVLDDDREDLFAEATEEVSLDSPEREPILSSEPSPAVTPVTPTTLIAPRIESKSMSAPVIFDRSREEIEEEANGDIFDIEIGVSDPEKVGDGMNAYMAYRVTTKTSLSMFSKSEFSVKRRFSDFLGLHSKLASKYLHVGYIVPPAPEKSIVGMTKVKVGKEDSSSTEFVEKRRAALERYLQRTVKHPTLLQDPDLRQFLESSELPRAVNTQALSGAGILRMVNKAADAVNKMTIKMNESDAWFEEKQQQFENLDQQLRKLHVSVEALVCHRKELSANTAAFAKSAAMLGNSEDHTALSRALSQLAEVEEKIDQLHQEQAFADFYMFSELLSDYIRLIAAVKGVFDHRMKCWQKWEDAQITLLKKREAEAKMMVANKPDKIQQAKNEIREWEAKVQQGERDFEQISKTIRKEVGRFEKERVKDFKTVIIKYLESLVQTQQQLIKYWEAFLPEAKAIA
UniProt Q13428, sequence (Q13428 whole entry, looked up): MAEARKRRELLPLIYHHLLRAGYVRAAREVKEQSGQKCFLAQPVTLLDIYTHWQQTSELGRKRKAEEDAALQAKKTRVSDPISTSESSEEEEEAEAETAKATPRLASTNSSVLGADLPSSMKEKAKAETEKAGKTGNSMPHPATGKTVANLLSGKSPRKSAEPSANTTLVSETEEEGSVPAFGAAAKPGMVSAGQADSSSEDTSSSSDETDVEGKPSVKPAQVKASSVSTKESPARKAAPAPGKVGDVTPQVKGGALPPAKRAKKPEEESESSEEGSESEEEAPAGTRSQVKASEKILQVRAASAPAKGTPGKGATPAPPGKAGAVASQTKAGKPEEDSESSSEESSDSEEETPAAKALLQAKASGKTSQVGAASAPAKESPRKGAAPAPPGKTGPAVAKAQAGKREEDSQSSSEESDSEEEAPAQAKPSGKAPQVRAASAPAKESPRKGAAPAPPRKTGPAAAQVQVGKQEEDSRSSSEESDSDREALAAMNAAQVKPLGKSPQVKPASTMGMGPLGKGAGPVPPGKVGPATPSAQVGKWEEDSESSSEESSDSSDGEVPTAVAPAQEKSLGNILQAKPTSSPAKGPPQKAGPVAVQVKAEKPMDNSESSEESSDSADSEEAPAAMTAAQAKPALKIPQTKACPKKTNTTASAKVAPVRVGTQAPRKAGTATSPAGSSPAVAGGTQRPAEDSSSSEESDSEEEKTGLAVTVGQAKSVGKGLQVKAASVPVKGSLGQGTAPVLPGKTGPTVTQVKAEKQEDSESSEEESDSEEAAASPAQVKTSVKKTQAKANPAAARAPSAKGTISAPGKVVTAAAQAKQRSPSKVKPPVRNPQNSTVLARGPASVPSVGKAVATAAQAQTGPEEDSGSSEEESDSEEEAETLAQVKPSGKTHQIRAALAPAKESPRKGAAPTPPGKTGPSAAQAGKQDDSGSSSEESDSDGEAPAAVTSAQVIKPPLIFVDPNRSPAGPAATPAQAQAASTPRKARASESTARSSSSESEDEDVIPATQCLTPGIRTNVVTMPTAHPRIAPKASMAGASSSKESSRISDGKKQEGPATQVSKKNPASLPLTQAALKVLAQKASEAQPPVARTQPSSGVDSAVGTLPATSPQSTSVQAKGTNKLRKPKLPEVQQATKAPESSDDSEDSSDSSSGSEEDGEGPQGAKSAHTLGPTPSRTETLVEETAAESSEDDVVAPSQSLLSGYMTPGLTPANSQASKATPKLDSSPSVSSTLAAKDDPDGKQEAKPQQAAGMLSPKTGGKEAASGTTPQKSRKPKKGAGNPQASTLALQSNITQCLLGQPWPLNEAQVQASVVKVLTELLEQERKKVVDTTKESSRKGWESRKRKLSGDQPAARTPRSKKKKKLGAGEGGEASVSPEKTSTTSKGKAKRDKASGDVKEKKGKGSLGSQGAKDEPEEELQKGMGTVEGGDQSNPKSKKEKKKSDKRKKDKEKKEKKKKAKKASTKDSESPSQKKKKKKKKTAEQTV
UniProt P53597, sequence (P53597 whole entry, looked up): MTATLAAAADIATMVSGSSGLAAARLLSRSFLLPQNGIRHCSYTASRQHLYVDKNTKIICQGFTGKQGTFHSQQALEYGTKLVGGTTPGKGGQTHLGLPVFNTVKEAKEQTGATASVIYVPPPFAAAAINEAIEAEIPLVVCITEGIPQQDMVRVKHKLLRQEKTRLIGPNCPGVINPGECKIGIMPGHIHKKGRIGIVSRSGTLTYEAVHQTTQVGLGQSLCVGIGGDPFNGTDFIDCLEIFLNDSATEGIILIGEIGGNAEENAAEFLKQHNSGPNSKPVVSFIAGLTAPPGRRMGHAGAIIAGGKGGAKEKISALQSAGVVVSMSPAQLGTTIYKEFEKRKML
UniProt O60493, sequence (O60493 whole entry, looked up): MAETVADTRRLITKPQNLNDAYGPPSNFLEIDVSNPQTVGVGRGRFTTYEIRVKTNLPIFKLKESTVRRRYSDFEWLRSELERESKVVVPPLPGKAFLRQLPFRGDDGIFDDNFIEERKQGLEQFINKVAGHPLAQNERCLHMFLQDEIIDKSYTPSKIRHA

| Target | log2 fold change [1] | log2 fold change (filanesib) | log2 fold change (zotarolimus) | log2 fold change (idasanutlin) | log2 fold change (alisertib) | log2 fold change [2] | log2 fold change (gefitinib) | log2 fold change [3] | log2 fold change (lapatinib) | log2 fold change (pictilisib) | log2 fold change [4] | log2 fold change (crizotinib) | log2 fold change [5] | log2 fold change [6] | log2 fold change (duvelisib) | log2 fold change (gandotinib) | log2 fold change (tozasertib) | log2 fold change [7] | log2 fold change (doramapimod) | log2 fold change (ispinesib) |
| --- | --- | --- | --- | --- | --- | --- | --- | --- | --- | --- | --- | --- | --- | --- | --- | --- | --- | --- | --- | --- |
| SNX2 (UniProt O60749) | 0.011 (inactive) | -0.156 (inactive) | 0.037 (inactive) | 0 (inactive) | 0.013 (inactive) | -0.101 (inactive) | -0.105 (inactive) | 0.029 (inactive) | 0.001 (inactive) | -0.104 (inactive) | -0.034 (inactive) | -0.223 (inactive) | 0.006 (inactive) | -0.039 (inactive) | -0.107 (inactive) | -0.216 (inactive) | -0.102 (inactive) | 0.041 (inactive) | -0.014 (inactive) | -0.184 (inactive) |
| SUCLG1 (UniProt P53597) | -0.046 (inactive) | -0.107 (inactive) | 0.004 (inactive) | -0.107 (inactive) | 0.037 (inactive) | 0.051 (inactive) | -0.01 (inactive) | 0.041 (inactive) | -0.043 (inactive) | 0.003 (inactive) | 0.016 (inactive) | -0.028 (inactive) | 0.079 (inactive) | -0.072 (inactive) | 0.067 (inactive) | -0.048 (inactive) | -0.033 (inactive) | -0.004 (inactive) | -0.019 (inactive) | -0.012 (inactive) |
| TM9SF4 (UniProt Q92544) | 0.048 (inactive) | -0.04 (inactive) | 0.036 (inactive) | 0.004 (inactive) | -0.031 (inactive) | -0.023 (inactive) | 0.086 (inactive) | 0.004 (inactive) | 0.274 (inactive) | -0.161 (inactive) | -0.029 (inactive) | -0.141 (inactive) | 0.036 (inactive) | 0.04 (inactive) | -0.015 (inactive) | -0.189 (inactive) | 0.006 (inactive) | 0.044 (inactive) | 0.034 (inactive) | -0.143 (inactive) |
| SNW1 (UniProt Q13573) | 0.014 (inactive) | 0.039 (inactive) | -0.068 (inactive) | 0.034 (inactive) | -0.08 (inactive) | 0.073 (inactive) | -0.068 (inactive) | 0 (inactive) | 0.011 (inactive) | -0.035 (inactive) | -0.035 (inactive) | 0.068 (inactive) | -0.062 (inactive) | 0.015 (inactive) | -0.016 (inactive) | 0.045 (inactive) | -0.015 (inactive) | -0.045 (inactive) | 0 (inactive) | -0.048 (inactive) |
| TCOF1 isoform 4 (UniProt Q13428) | 0.002 (inactive) | 0.028 (inactive) | -0.011 (inactive) | 0.092 (inactive) | -0.061 (inactive) | -0.051 (inactive) | -0.01 (inactive) | -0.002 (inactive) | 0.017 (inactive) | 0.028 (inactive) | -0.008 (inactive) | -0.053 (inactive) | 0.021 (inactive) | -0.016 (inactive) | -0.029 (inactive) | 0.042 (inactive) | 0.002 (inactive) | -0.047 (inactive) | 0.013 (inactive) | -0.01 (inactive) |
| STK25 (UniProt O00506) | -0.06 (inactive) | -0.006 (inactive) | -0.039 (inactive) | 0.006 (inactive) | -0.055 (inactive) | 0.076 (inactive) | -0.061 (inactive) | 0.038 (inactive) | -0.047 (inactive) | 0.053 (inactive) | 0.04 (inactive) | -0.2 (inactive) | -0.011 (inactive) | -0.026 (inactive) | 0.051 (inactive) | -0.074 (inactive) | -0.027 (inactive) | -0.001 (inactive) | 0.019 (inactive) | -0.071 (inactive) |
| TAX1BP1 (UniProt Q86VP1) | -0.03 (inactive) | -0.043 (inactive) | -0.009 (inactive) | 0.069 (inactive) | 0.007 (inactive) | -0.052 (inactive) | 0.001 (inactive) | 0.033 (inactive) | -0.012 (inactive) | 0.044 (inactive) | -0.001 (inactive) | -0.009 (inactive) | -0.058 (inactive) | 0.042 (inactive) | 0.168 (inactive) | 0.156 (inactive) | 0.152 (inactive) | 0.069 (inactive) | 0.062 (inactive) | -0.067 (inactive) |
| STOM (UniProt P27105) | 0.004 (inactive) | -0.068 (inactive) | -0.083 (inactive) | 0.046 (inactive) | -0.154 (inactive) | -0.045 (inactive) | -0.062 (inactive) | -0.004 (inactive) | 0.067 (inactive) | -0.022 (inactive) | 0.086 (inactive) | -0.005 (inactive) | -0.035 (inactive) | 0.182 (inactive) | 0.011 (inactive) | 0.268 (inactive) | -0.015 (inactive) | 0.01 (inactive) | -0.006 (inactive) | -0.29 (inactive) |
| SNX1 (UniProt Q13596) | -0.021 (inactive) | -0.182 (inactive) | 0.042 (inactive) | -0.013 (inactive) | -0.003 (inactive) | -0.063 (inactive) | -0.165 (inactive) | 0 (inactive) | -0.027 (inactive) | -0.205 (inactive) | -0.134 (inactive) | -0.247 (inactive) | 0.028 (inactive) | -0.025 (inactive) | -0.214 (inactive) | -0.319 (active) | -0.054 (inactive) | 0.049 (inactive) | -0.009 (inactive) | -0.252 (inactive) |
| SYF2 (UniProt O95926) | -0.236 (inactive) | 0.069 (inactive) | -0.174 (inactive) | 0.058 (inactive) | -0.07 (inactive) | 0.191 (inactive) | -0.109 (inactive) | 0.02 (inactive) | -0.025 (inactive) | -0.092 (inactive) | -0.147 (inactive) | 0.206 (inactive) | -0.031 (inactive) | 0.157 (inactive) | -0.039 (inactive) | 0.11 (inactive) | -0.113 (inactive) | -0.078 (inactive) | 0.022 (inactive) | -0.079 (inactive) |
| SMC5 (UniProt Q8IY18) | -0.055 (inactive) | 0.009 (inactive) | -0.032 (inactive) | -0.081 (inactive) | 0.047 (inactive) | 0.009 (inactive) | 0.034 (inactive) | 0.028 (inactive) | 0.018 (inactive) | 0.024 (inactive) | 0.03 (inactive) | 0.161 (inactive) | 0.081 (inactive) | 0.036 (inactive) | 0.046 (inactive) | 0.028 (inactive) | 0.017 (inactive) | 0.017 (inactive) | 0.015 (inactive) | 0.092 (inactive) |
| SNX3 (UniProt O60493) | -0.049 (inactive) | 0.012 (inactive) | 0.022 (inactive) | 0.075 (inactive) | 0.074 (inactive) | -0.08 (inactive) | 0.01 (inactive) | 0.056 (inactive) | -0.026 (inactive) | -0.03 (inactive) | -0.035 (inactive) | -0.106 (inactive) | 0.062 (inactive) | 0.048 (inactive) | -0.385 (active) | -0.164 (inactive) | -0.023 (inactive) | 0.085 (inactive) | 0.04 (inactive) | -0.141 (inactive) |
| TJP2 isoform 7 (UniProt Q9UDY2) | 0.019 (inactive) | 0.093 (inactive) | 0.068 (inactive) | -0.017 (inactive) | -0.151 (inactive) | -0.091 (inactive) | 0.042 (inactive) | 0.012 (inactive) | 0.008 (inactive) | 0.067 (inactive) | 0.006 (inactive) | -0.026 (inactive) | 0.064 (inactive) | -0.017 (inactive) | 0.056 (inactive) | -0.089 (inactive) | 0.071 (inactive) | 0.071 (inactive) | 0.068 (inactive) | -0.065 (inactive) |
| SMARCAD1 isoform 2 (UniProt Q9H4L7) | 0.027 (inactive) | -0.098 (inactive) | 0.028 (inactive) | -0.073 (inactive) | -0.026 (inactive) | 0.06 (inactive) | -0.062 (inactive) | -0.004 (inactive) | 0.026 (inactive) | 0.07 (inactive) | 0.029 (inactive) | -0.112 (inactive) | 0.088 (inactive) | -0.054 (inactive) | 0.081 (inactive) | -0.042 (inactive) | 0.059 (inactive) | 0.15 (inactive) | -0.058 (inactive) | 0 (inactive) |
| SMAP2 (UniProt Q8WU79) | -0.029 (inactive) | 0.048 (inactive) | 0.045 (inactive) | -0.039 (inactive) | 0.11 (inactive) | 0.247 (active) | 0.043 (inactive) | -0.072 (inactive) | -0.009 (inactive) | -0.015 (inactive) | 0.04 (inactive) | 0.097 (inactive) | 0.015 (inactive) | 0.04 (inactive) | 0.02 (inactive) | -0.011 (inactive) | 0.058 (inactive) | 0.096 (inactive) | -0.047 (inactive) | -0.006 (inactive) |
